Bioassay records (PubChem)
Sampled rows, rich in hits. Any-hit rate of the full collection: about 13%.
CHX counter: counter-screen hit for Shiga toxin inhibitors, cycloheximide | AID 2314 | 12% of 300,000 active | cell reporter, cycloheximide protein synthesis inhibition counterscreen | max response, %; in the data active = max response mostly above about 13%, no sharp cut-off; inactive = mostly below about 14%; also: read at 38.3 µM for the half of the compounds with a filed dose
HCV inhibitor: blocks hepatitis C virus. 3.4% of 340,000 active. Huh7.5.1 HCVcc-Cre infection, luciferase reporter, 44 h. Potency, µM (highest dose often 41.8 µM), usual class: inhibitors. AID 651820; active = well fitted inhibition curve with a large enough effect; inconclusive = small, poorly fitted or top-dose-only effect, or another doubt; inactive = no such curve, though single readings can be large or run the other way
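A cell-based infection assay in which seeded cells (1,000 per well) receive test compound after 4 h, are inoculated with HCVcc-Cre at approximately 0.5 moi, and are incubated 44 h before luminescence detection.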
FMDV antiviral: antivirals against foot and mouth disease virus; 1.2% of 410,000 active; AID 1159524; Potency, µM (doses to about 57.9 µM), actives largely listed as inhibitors; FMDV antiviral cell-based qHTS; calls by dose curve; tested in HEK293T cells; also: read-out not given here; nearly all actives have a fitted effect of over 45% in size
Marburg entry inh: inhibitors of Marburg virus binding or cell entry. Marburg virus pseudotyped entry inhibition, cell reporter. Potency, µM (series often up to 37.8 µM), hits mostly inhibitors. 1.8% of 300,000 active. AID 540276; calls by dose curve; tested in HEK293 cells
Shiga toxin inh: Shiga toxin inhibition; Vero cells, Shiga toxin protein synthesis inhibition reporter; inhibition, % at 38.7 µM; 9.2% of 290,000 active; in the data active = inhibition mostly above about 28%, no sharp cut-off; inactive = mostly below about 43%
LASV entry inh: inhibitors of Lassa virus binding or cell entry | Potency, µM (top dose mostly 37.9 µM), usual class: inhibitors | 1.2% of 300,000 active | Lassa virus pseudotype entry inhibition, cell reporter | AID 540256; calls by dose curve; tested in HEK293 cells; also: nearly all actives have a fitted effect of over 50% in size
Hits are given with their value; n = inactive; u = inconclusive; x = no result shown; + = active, no number; ! = not confirmed by another sample.

SMILES | CHX counter | HCV inhibitor | FMDV antiviral | Marburg entry inh | Shiga toxin inh | LASV entry inh
N#CCCn1c(=O)c(CCc2ccccc2)nc2cnc(Nc3ccccc3)nc21 | x | x | n | x | x | x
O=C(COc1ccc2c3c(c(=O)oc2c1)CCC3)Nc1ccccn1 | 19.6 | n | n | x | n | x
CCC(=O)OCn1nnc2ccccc2c1=O | n | n | n | n | n | x
CC1(C)CCC(=O)N2CC[C@H]3C[C@H](OC(=O)Nc4ccccc4)C[C@@H]1[C@H]32 | 36 | n | n | x | 39 | x
N#C/C(=N\Nc1cccc2ccccc12)c1nnc2n1CCCCC2 | 14 | u | n | n | n | x
COc1ccc(NC(=O)COC(=O)c2ccc(S(=O)(=O)N(C)c3ccccc3OC)cc2)cc1OC | n | n | n | n | n | n
O=C(NC(=S)Nc1ccccn1)c1ccc([N+](=O)[O-])cc1 | 51.1 | n | n | u | 198.8 | n
COc1ccc(NS(=O)(=O)c2ccc3c(c2)NC(=O)CO3)c(OC)c1 | n | n | n | x | n | x
Cc1onc(-c2ccccc2)c1C(=O)Nc1nc2c(s1)CCCC2 | 31.9 | u | n | n | n | n
CC(=O)c1nc2ccccc2n1CCc1ccccc1 | n | n | n | x | n | x
N#C/C(=C\c1c[nH]c2ccccc12)c1nnc2n1CCCCC2 | n | n | n | n | n | n
O=C(N/N=C/C(Br)=C/c1ccccc1)c1ccncc1 | 38 | u | n | x | 73 | x
Cc1ccc(C)n1-c1ccc(C(=O)NCc2cccnc2)cc1 | n | x | x | x | n | x
Oc1ccc(Nc2nc3ccccc3n3cnnc23)cc1 | x | x | n | u | x | x
CC(C)(C)c1ccc(C(=O)Nc2ccc(Cl)cc2C(=O)c2ccccc2)cc1 | x | x | n | x | x | n
CSCCC(NC(=O)C12CC3CC(CC(C3)C1)C2)C(=O)OCC(=O)c1ccccc1 (stereo not drawn) | n | n | n | u | n | n
CS(=O)(=O)N(CC(=O)N1CCCC1)c1ccc2c(c1)OCCO2 | n | n | n | n | n | n
O=C(c1nn2c(C(F)(F)F)cc(-c3ccco3)nc2c1Br)N1CCCc2ccccc21 | n | 12.6µM! | n | u | n | u
COc1ccc(S(=O)(=O)N(CC(=O)Nc2ccc(S(=O)(=O)N3CCOCC3)cc2)c2ccccc2)cc1 | n | 5.62µM | n | u | n | u
COc1ccc(CNc2ccccc2)cc1Br | n | u | x | n | n | u
O=C(Nc1ccc([N+](=O)[O-])cc1)c1ccc(Cn2cc([N+](=O)[O-])cn2)cc1 | n | u | u | x | n | x
COc1ccc(-c2sc3cc(OC)c(OC)cc3c2C#CCCO)cc1 | x | u | n | x | x | x
Cc1ccc(-c2nc(=O)[nH]c3ccc(Br)cc23)cc1 | n | n | n | n | n | n
c1ccc(-c2c(-c3ccccc3)n(Cc3ccco3)c3ncnc(NCCCn4ccnc4)c23)cc1 | n | u | u | u | n | u
Cc1nc2cc(NC(=O)CCS(=O)(=O)c3ccccc3)ccc2s1 | 37.2 | u | n | n | 58.0 | x
SMILES | CHX counter | HCV inhibitor | FMDV antiviral | Marburg entry inh | Shiga toxin inh | LASV entry inh
O=c1oc2ccc(C#CC3(O)CCCCC3)cc2cc1-n1cc(-c2ccccn2)nn1 | x | n | n | x | x | x
Cc1cccc(NC(=O)c2ccc3nccnc3c2)n1 | 49.3 | n | n | u | 45.6 | n
COc1ccc(-c2cc(C(F)(F)F)n3nc(C(=O)N4CCCCC4)cc3n2)cc1OC | n | u | n | u | n | u
CC(C)c1nnc(NC(=O)c2nc(S(=O)(=O)Cc3ccccc3)ncc2Cl)s1 | 67 | u | 4.5µM | u | 75 | u
c1ccc(Oc2ccc3ccccc3n2)cc1 | 39 | n | n | n | 130 | n
O=C(CCCc1ccccc1)N=C1SC2CS(=O)(=O)CC2N1c1ccccc1 (stereo not drawn) | n | n | n | x | n | x
O=C(NCCc1ccc2c(c1)OCCO2)c1cc(F)cc(F)c1 | 25 | u | n | n | 21 | u
O=C(O)Cc1sc(Nc2ccc(C(=O)O)cc2)nc1-c1ccccc1 | x | x | n | u | x | n
CC(NS(=O)(=O)c1ccc(F)cc1)C(=O)Nc1ccc2c(c1)OCCO2 (stereo not drawn) | 11 | n | n | n | n | n
CCOc1ccc(CCNc2ncnc3onc(-c4ccc(Cl)cc4)c23)cc1OCC | x | x | u | 7.9µM | x | u
CCOC(=O)C1=C(C)N=c2s/c(=C\c3ccc(OCC(=O)O)cc3)c(=O)n2C1c1ccc(OC(C)C)cc1 (stereo not drawn) | n | n | 39.8µM | u | n | n
CCc1nnc(NS(=O)(=O)c2ccc(N/C=C\C(=O)c3ccc(C)cc3)cc2)s1 | 28 | n | n | n | 103 | n
O=C(Nc1ccccc1F)C(=O)Nc1cccc2ccccc12 | 28.4 | n | n | u | x | u
Cc1cccc(NC(=O)C(=O)NCc2ccccn2)c1 | 59.3 | n | x | n | 168.0 | u
O=C(Cn1cc(C(=O)c2cccs2)c2ccccc21)NC1CCCCC1 | n | n | n | n | n | n
O=C(CN1C(=O)C2CC=CCC2C1=O)Nc1nc(-c2ccc(F)c(F)c2)cs1 (stereo not drawn) | x | 10µM | u | x | x | x
Cc1ccc(NC(=O)Cc2ccsc2)cc1Cl | 25 | n | n | x | 56 | x
CCC(=O)c1ccc(Oc2nc3c(c(=O)n(C)c(=O)n3C)n2CC)cc1 | n | n | u | n | n | n
Cc1sc2nc3ccc(N4CCCC4)nn3c(=O)c2c1C | n | u | n | x | n | x
COc1cc(NC(=O)c2ccc(S(=O)(=O)N(C)c3ccccc3OC)cc2)cc(OC)c1 | x | 11.2µM | n | u | x | u
COc1ccc(CNC(=O)CN(Cc2ccccc2)C(=O)CCC(=O)Nc2nccs2)cc1 | n | n | n | n | n | n
CN(C)c1ccc(/C=N/NC(=O)CCCCCNC(=O)c2ccccc2)cc1 | 55.5 | n | n | n | 59.9 | n
C=C(Cl)COc1ccc2c(C)cc(=O)oc2c1 | 23.1 | u | x | n | + | n
O=C(COC(=O)c1ccc(N2CCOCC2)c([N+](=O)[O-])c1)Nc1ccc2c(c1)OCO2 | n | n | n | n | n | n
CCCNC(=O)C(Cc1ccccc1)NS(=O)(=O)c1ccc2c(c1)c(=O)n(C)c(=O)n2C (stereo not drawn) | n | n | n | n | n | n
SMILES | CHX counter | HCV inhibitor | FMDV antiviral | Marburg entry inh | Shiga toxin inh | LASV entry inh
O=C(CSc1nnc(NC2CCCCC2)s1)Nc1ccc2c(c1)C(=O)c1ccccc1C2=O | 42 | 10µM | n | x | 66 | x
O=C(Nc1cccc(O)c1)C(=O)Nc1ccccn1 | 16 | n | n | u | n | u
Cc1ccc(CCN2CC(C(=O)NCCCN3CCOCC3)CC2=O)cc1 (stereo not drawn) | n | n | n | n | n | n
COc1ccc(OCc2cc(C(=O)NCC(C)(C)N3CCOCC3)no2)c(Cl)c1 | n | u | n | n | 36 | n
Cc1[nH]n(-c2ccccc2)c(=O)c1-c1ccc(Cl)cc1 | n | n | n | n | n | n
Cc1cccc(NC(=O)c2ccoc2C)n1 | 29.0 | n | n | n | 83.7 | n
CC/C(=N\Nc1ccccc1)c1c(O)n(-c2ccccc2)c(=O)[nH]c1=O | n | n | n | n | n | 10µM
CCn1c(SCC(=O)Nc2ccc3c(c2)OCCO3)nnc1-c1c[nH]c2ccccc12 | 12 | u | n | x | n | x
COC(=O)c1cnc(NCc2ccc(F)cc2)c2ccccc12 | x | x | n | x | x | n
COc1ccc(NC(=O)c2cc(-c3cc(Cl)ccc3OC)n[nH]2)c(OC)c1 | x | x | n | x | x | x
CCc1ccc(N2CC(C(=O)NC3CCCCC3C)CC2=O)cc1 (stereo not drawn) | n | n | n | n | n | n
Cc1c(/C=N/NC(=O)c2ccc3c(c2)OCO3)cnn1C | n | n | n | n | n | n
